Inhibition data for 94 molecules are collected here from PubChem BioAssay AID449762 (Southern Research Specialized Biocontainment Screening …, 2010).

Screen size: about 330,000 compounds; about 1,900 (0.58%) were called active. Another 4% or so got no clear call; they are omitted. Only a sample is shown. Measured potencies and affinities stand elsewhere. Values without a mark were called inactive. Rule as the data show it: inconclusive = inhibition above about 70% without an active follow-up result; inactive = below that.

The experiment in a line: M. tuberculosis growth inhibition, HTS (AID 449762).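 Also: bacterial growth assessed after seven days of incubation.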 The settings on record: M. tuberculosis H37Rv growth inhibition, 7H9 media; at 25 µM; stronger effect = higher value.
Take `COc1ccc(S(=O)(=O)Nc2cccc(S(=O)(=O)N3CCCC3)c2)cc1OC`: the inhibition was -4.75%.
On to `CCOC(=O)CCCNC(=O)COC(=O)c1cc(C)cc(C)c1`, for which the inhibition is -0.59%.
As for `CCOC(=O)CCCNC(=O)COC(=O)c1ccc(O)cc1`, the figure is -6.12%.
In the case of `COc1cc(NS(=O)(=O)c2c(C)[nH]c(C)c2C(=O)N2CCCCC2)cc(OC)c1OC` it was 7.96%; in that of `O=C(NC(=Nc1nc2ccccc2o1)NC(=O)c1ccccc1)c1ccccc1`, 3.54%.
Regarding `COc1ccccc1C(=O)N/C(N)=N/c1nc2ccccc2o1`, the inhibition is 0.95%.
In the case of `CCC(=O)N(Cc1ccco1)Cc1cc2cc3c(cc2[nH]c1=O)OCO3` it was 3.54%.
For `S=C(NCCc1ccccc1)N1CCN(C23CC4CC(CC(C4)C2)C3)CC1`, the inhibition was 7.41%.
As for `CCN1CCN(C2CCCCC2NS(=O)(=O)c2ccccc2)CC1` (centres undefined), the figure is -5.99%; as for `Cc1c(C(=O)Nc2nc3ccccc3[nH]2)oc2ccc(Br)cc12`, 64.1%; as for `COc1ccc2oc(C(=O)Nc3nc4ccccc4[nH]3)c(C)c2c1`, 25.6%.
As for `Cc1ccc(C(=O)Cn2c(-c3ccccc3)noc2=O)cc1`, the inhibition was 2.22%.
In the case of `CCC(C)(C)NC(=O)Cn1c(-c2ccc(C)cc2)noc1=O` it was -4.07%; in that of `Cn1ccc(-c2ccccc2)c(C#N)c1=O`, -0.87%; in that of `Cc1ccc2nc(SCC(=O)NCC3CCCO3)c(C#N)cc2c1` (centres undefined), 9.97%.
For `Cc1ccccc1OCCCCCn1ccnc1`, the inhibition is -16.2%.
In the case of `Clc1ccccc1OCCCCn1ccnc1`, the inhibition is -6.48%.
For the molecule `COc1ccccc1NC(=O)C(C)OC(=O)/C(=C/c1ccccc1)NC(C)=O` (centres undefined), the inhibition was 5.35%.
In the case of `O=C(Nc1ccc2c(c1)OCO2)c1ccc(Br)s1` it was 65%; in that of `O=C(Nc1ccc2c(c1)OCO2)c1cccs1`, -1.92%; in that of `O=c1[nH]nc(-c2ccc(F)cc2)cc1Cc1ccccn1`, 1.36%.
In the case of `CCC(C)(C)NC(=O)C(c1ccc(OC)cc1)N(C(=O)CCC(=O)Nc1cc(C)on1)c1ccccc1OC` (centres undefined) it was -10.6%.
In the case of `O=[N+]([O-])c1ccccc1/C=C/CN1CCCCC1` it was -9.58%; in that of `O=C(Nc1ccn(Cc2c(F)c(F)cc(F)c2F)n1)c1ccc(COc2ccccc2Cl)cc1`, 0.39%; in that of `O=C(Nc1ccn(Cc2c(F)c(F)c(F)c(F)c2F)n1)c1ccc(COc2ccccc2Cl)cc1`, -14%.
On to `CCCOC(=O)C1NC(=O)N2C(C(=O)OCCC)C(C)(C)S[C@H]12` (some centres undefined), for which the inhibition was -1.23%.
As for `c1ccc(CSc2ccc(-c3ccccn3)nn2)nc1`, the figure is 7.58%.
For `c1ccc(-c2ccc(SCc3cccnc3)nn2)nc1`, the inhibition was -8.38%.
In the case of `CC(=O)c1ccc(NC(=O)C(C)Sc2nnc3ccccn23)cc1` (centres undefined) it was -6.02%.
In the case of `C=CCn1c(O)c(N=Nc2ccccc2C)c2ccccc21` it was 53.8%.
As for `C=CCn1c(O)c(N=Nc2ccccc2)c2ccccc21`, the inhibition was 19.4%.
For the molecule `O=C(Nc1ccc(C(=O)N2CCCC2)cc1)Nc1ccc(Cl)cc1Cl`, the inhibition was -2.35%.
On to `CC(C)c1nc(NCCO)c2nnn(Cc3ccccc3)c2n1`, for which the inhibition is -8.58%.
As for `COc1ccc(-n2nc(C(=O)NCC(=O)Nc3cc(C)ccc3OC)c3ccccc3c2=O)c(OC)c1`, the figure is 12.5%; as for `c1ccc(Cn2c[n+](Cc3ccccc3)c3ccccc32)cc1`, 2.04%; as for `Cc1ccc(OCC(O)CN2CCN(c3ccc(C)cc3)CC2)cc1` (centres undefined), 10.5%.
As for `CO/N=C/CC(=O)Nc1ccc(F)cc1F`, the inhibition was -4.1%.
As for `O=C(CCNC(=O)c1ccc([N+](=O)[O-])cc1)Nc1ccc(F)cc1F`, the figure is 17.9%.
Regarding `O=C(COC(=O)c1ccc(F)cc1F)NCc1ccc2c(c1)OCO2`, the inhibition is 2.2%.
In the case of `O=C(Nc1ccc2c(c1)OCCO2)C1CC(c2ccc(F)cc2)=NO1` (centres undefined) it was -3.61%; in that of `C=CCOc1ccc(C2=NOC(C(=O)Nc3ccc4c(c3)OCCO4)C2)cc1OC` (centres undefined), 4.17%.
For `COc1ccccc1-c1nnc2sc(C3CCCCC3)nn12`, the inhibition is -3.09%.
In the case of `COc1cccc(-c2nnc3sc(C4CCCCC4)nn23)c1` it was 66.4%; in that of `CC(CN1CCCC1)OC(=O)c1ccc(Cl)cc1Cl` (centres undefined), 4.38%; in that of `CCCCNC(=S)N1CCN(c2ccc(C(C)=O)cc2)CC1`, 7.05%.
With `CC(=O)c1ccc(N2CCN(C(=S)NCCCN(C)C)CC2)cc1`, the inhibition is 3.66%.
As for `COc1ccc(-c2sc(Nc3ccccc3)n[n+]2-c2ccc(F)cc2)c(C)c1C`, the inhibition was 1.59%.
As for `CC(C)c1ccccc1NC(=O)CC1(CC(=O)O)CCCC1`, the inhibition is -1.9%.
As for `Cc1ccc(N2C(=O)[C@@H]3Cc4ccccc4CN3C2=O)cc1`, the figure is 1.44%; as for `O=[N+]([O-])c1c(C(Cl)Cl)nn(-c2ccccc2)c1N1CCOCC1`, 5.81%; as for `O=[N+]([O-])c1c(C(Cl)Cl)nn(-c2ccccc2)c1N1CCCC1`, -9.83%.
In the case of `Cc1cc(C)n(-c2ccc(C(=O)NCc3cccs3)cc2)n1` it was -8.74%; in that of `COc1ccc(-c2cc(N)n(S(=O)(=O)c3ccc(C)cc3)n2)c(OC)c1`, -6.16%.
As for `Cc1cc(/C=C2\SC(=O)N(C)C2=O)c(C)n1-c1ccc(S(N)(=O)=O)cc1`, the inhibition was -2.91%.
In the case of `Cc1ccc(-n2c(C)cc(/C=C3\SC(=O)NC3=O)c2C)cc1` it was 7.2%; in that of `Nc1ccc(-c2cc(-c3ccc(N)cc3)nc(-c3ccccc3)n2)cc1`, -2.43%; in that of `COc1ccccc1N1CCN(C(c2cccs2)C(C)NC(=O)C(=O)N2CCCCC2)CC1` (centres undefined), 3.15%.
As for `Cc1cc(C(=O)Nc2c(C)nn(Cc3ccccc3Cl)c2C)no1`, the figure is -4.86%; as for `Cc1ccc(S(=O)(=O)Oc2cccc(/C=N/Nc3ccc(C(=O)O)cc3)c2)cc1`, 20.9%; as for `O=C(Cc1cccs1)N1CCCC(c2nc3c(nnn3Cc3ccc(F)cc3)c(=O)[nH]2)C1` (centres undefined), -5.77%.
As for `CC(C)(C)c1ccc(Cn2nnc3c(=O)[nH]c(C4CCCN(C(=O)c5cccs5)C4)nc32)cc1` (centres undefined), the figure is 11.9%.
For `COc1c(/C=N/NC(N)=S)c(C)nn1-c1ccccc1`, the inhibition is 65.5%.
In the case of `CCC1CN(C(=O)N2CCC(C(=O)NCCc3ccccc3OC)CC2)c2ccccc2O1` (centres undefined) it was 2.39%.
In the case of `CCCc1cc2c(cc1NC(=O)c1ccccc1F)OCO2` it was 42%; in that of `CCCc1cc2c(cc1NC(=O)c1ccco1)OCO2`, 0.1%; in that of `CCCCNC(=S)N(C)/N=C/c1ccc(OCC(=O)Nc2ccc(OC)cc2)c(OC)c1`, 5.57%.
On to `O=C(NNC(=O)c1cccc(-n2cnnn2)c1)c1ccccc1`, for which the inhibition is 4.62%.
For the molecule `COc1ccc(CCN2CCCC(CN(C)Cc3cc(OC)c(OC)c(OC)c3)C2)cc1` (centres undefined), the inhibition is 2.86%.
Take `CCCCCCCCNC(=O)/C(C#N)=C/c1ccccc1[N+](=O)[O-]`: the inhibition was 9.84%.
Consider `C(=Nc1ccc(Nc2ccccc2)cc1)c1ccc2ccccc2c1`, for which the inhibition is 1.29%.
`O=[N+]([O-])c1ccc(N=Cc2ccc(Br)c([N+](=O)[O-])c2)cc1`: the inhibition was -2.74%.
As to `Cc1ccc(NC(=O)CCSc2ccccn2)cc1`, the inhibition is -4.42%.
Regarding `Cc1cccc(N2CCN(C(=O)C3CCN(S(=O)(=O)c4cccc5cccnc45)CC3)CC2C)c1` (centres undefined), the inhibition is -1.75%.
As for `Cc1cc(C)c(NC(=O)COC(=O)Cn2nc(-c3ccccc3)oc2=O)c(C)c1`, the inhibition is 3.1%.
As for `C[C@@H]1C[C@H]2OC(=O)C3(CO3)[C@H]2[C@H](O)[C@]2(C)C(=O)C3OC3[C@@H]12` (some centres undefined), the figure is -4.69%; as for `C=C1C(=O)O[C@@H]2C[C@@H](C)[C@H]3C=CC(=O)[C@]3(O)C[C@@H]12`, 7.75%.
On to `Cc1cccc(NC(=O)NNC(=O)COc2ccc3ccccc3c2)c1`, for which the inhibition was -0.35%.
Regarding `COc1ccc(OC)c(C(c2nnnn2C2CCCC2)N2CCN(c3ccc(F)cc3)CC2)c1` (centres undefined), the inhibition was 4.35%.
As for `O=C1C(=O)N(c2ccccn2)C(c2ccc(F)cc2)/C1=C(/O)c1ccc(Br)cc1` (centres undefined), the figure is -4.6%; as for `CC1CCCC(NC(=O)CSC2CCCCC2)C1C` (centres undefined), 3.14%.
On to `CC1CCCC(NC(=O)NC(=O)COC(=O)c2ccc(O)cc2O)C1C` (centres undefined), for which the inhibition was 0.995%.
As for `Cc1cccc(OCC(=O)NNC(=O)Cn2c(=O)cnc3ccccc32)c1`, the figure is -8.21%.
In the case of `O=C(CSc1nc(=O)n2ccccc2n1)Nc1cccc2ccccc12` it was 5.25%; in that of `N#Cc1ccccc1OCC(=O)N1N=C(c2cccs2)CC1c1ccco1` (centres undefined), 1.37%.
In the case of `c1ccc(-c2cc3ncccc3cn2)cc1` it was -4.81%.
Turning to `c1ccc(-c2cn3c(n2)CCC3)cc1`, the inhibition was -1.06%.
On to `O=C(Nc1cccc2c1CCCC2)c1ccccc1F`, for which the inhibition was 10.2%.
Consider `CC(=O)c1ccc(-n2c(CCC(=O)O)ccc2-c2cccs2)cc1`, for which the inhibition was -2.12%.
As to `NC(=O)c1ccc(-n2c(CCC(=O)O)ccc2-c2cccs2)cc1`, the inhibition is -1.94%.
In the case of `CCc1ccc(NC(=O)CC2C(=O)N(c3ccc(OC)cc3)C(=O)N2CCOC)cc1` (centres undefined) it was -1.31%; in that of `CC(C)CNC(=O)c1c(N)n(/N=C/c2ccccn2)c2nc3ccccc3nc12`, 4.33%; in that of `CCC(C)NC(=O)c1c(N)n(/N=C/c2cccnc2)c2nc3ccccc3nc12` (centres undefined), 27.8%.
In the case of `COc1ccc(/C=C/C(=O)Nc2ccccc2Cl)cc1S(=O)(=O)N1CCOCC1` it was -10.4%; in that of `COc1ccc(Cn2nnnc2CN2CCc3ccccc32)cc1`, 1.54%.

By inhibition is commonly meant the relative decrease from the control value, in per cent.
